Assay results: PubChem BioAssay AID1671463 (Sanford-Burnham Center for Chemical Genomics, 2021)
Hit rate of the full screen: of about 370,000 compounds, about 520 (0.14%) were called active. Only a selection was taken, and actives are over-represented in it overall. A number with no mark means an inactive call. No stated cut-off is given here; in the data, active means activation above about 40%; inactive means the rest.

biological target: Atrial natriuretic peptide receptor 1 (Homo sapiens) (UniProt P16066); experiment: GC-A stimulated cGMP production enhancers – HEK293 GC-A cells, cGMP TR-FRET, EC30 ANP, primary screen (AID 1671463); details: at 10 µM, hits give high values, 0% at EC30 ANP, 100% saturating ANP
Sequence (P16066 whole entry, looked up): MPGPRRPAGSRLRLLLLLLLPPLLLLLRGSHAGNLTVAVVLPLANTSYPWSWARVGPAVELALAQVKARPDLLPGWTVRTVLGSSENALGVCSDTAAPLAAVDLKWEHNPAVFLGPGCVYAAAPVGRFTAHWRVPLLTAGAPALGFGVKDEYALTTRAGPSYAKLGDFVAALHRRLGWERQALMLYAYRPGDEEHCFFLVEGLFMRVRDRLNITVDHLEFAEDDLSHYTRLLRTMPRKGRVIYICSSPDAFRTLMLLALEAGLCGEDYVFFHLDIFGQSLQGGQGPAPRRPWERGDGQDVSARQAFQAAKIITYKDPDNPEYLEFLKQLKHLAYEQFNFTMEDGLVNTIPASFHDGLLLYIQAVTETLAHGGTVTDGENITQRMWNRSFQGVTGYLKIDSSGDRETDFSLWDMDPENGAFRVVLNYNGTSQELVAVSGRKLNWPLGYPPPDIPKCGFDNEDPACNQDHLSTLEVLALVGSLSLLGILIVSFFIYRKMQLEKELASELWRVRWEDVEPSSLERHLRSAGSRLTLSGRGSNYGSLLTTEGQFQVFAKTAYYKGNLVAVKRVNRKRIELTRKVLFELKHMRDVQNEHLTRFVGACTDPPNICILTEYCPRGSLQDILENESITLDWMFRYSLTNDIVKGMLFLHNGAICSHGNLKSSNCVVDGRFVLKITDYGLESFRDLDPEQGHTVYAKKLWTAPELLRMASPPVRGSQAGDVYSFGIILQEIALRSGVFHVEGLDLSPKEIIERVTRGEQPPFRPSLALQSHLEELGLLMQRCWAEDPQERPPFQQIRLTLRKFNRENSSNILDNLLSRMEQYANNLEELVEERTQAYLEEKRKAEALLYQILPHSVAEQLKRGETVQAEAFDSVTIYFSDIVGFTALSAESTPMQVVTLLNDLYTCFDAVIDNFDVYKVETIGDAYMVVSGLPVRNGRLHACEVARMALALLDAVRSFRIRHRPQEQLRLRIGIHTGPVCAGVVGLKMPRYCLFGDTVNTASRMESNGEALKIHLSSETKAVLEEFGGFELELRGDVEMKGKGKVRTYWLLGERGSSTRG

Row | Structure (SMILES) | activation
1 | O=C(NCc1ccccc1)C(c1cccnc1)N(C(=O)c1csnn1)c1ccc(F)cc1 (centres undefined) | 2.49%
2 | Cc1ccc(Cn2c(=N)c(S(=O)(=O)c3ccc(C)cc3)cc3c(=O)n4ccccc4nc32)cc1 | 0.3%
3 | CCOC(=O)C(=O)N(Cc1ccccc1)c1ccccc1C(=O)Nc1cc(OC)ccc1OC | -11.8%
4 | O=C1CCC(=O)N1CCOP1(=O)COc2ccccc2OC1 | 1.8%
5 | CCc1ccc(Oc2coc3cc(OC(=O)c4cc5ccccc5oc4=O)ccc3c2=O)cc1 | -3.3%
6 | O=S(=O)(Nc1ccc(-c2ccc(N3CCOCC3)nn2)cc1)c1cc(Cl)ccc1Cl | 0.58%
7 | CN(C)CCN=c1cc(-c2ccccc2)oc2ccc(Cl)cc12 | 1.39%
8 | CN(C)CCCn1c(SCCN2C(=O)c3ccccc3C2=O)nc2ccccc2c1=O | -1.16%
9 | CC1(C)Cc2nc3sc4c(SCC(=O)NC(c5ccccc5)c5ccccc5)ncnc4c3cc2CO1 | 52.8% (active)
10 | CCCC(C(=O)N1CCOCC1)N1C(=O)C2C3C=CC(C3)C2C1=O (centres undefined) | 2.35%
11 | Cc1ccc(S(=O)(=O)N2CCOCC2)cc1NC(=O)CSc1nnc(N)s1 | -4.98%
12 | CC12CN(NC(=O)c3ccc(Cl)cc3)C3(C#N)CC1CCC23C (centres undefined) | 0.43%
13 | CCN(CC)S(=O)(=O)c1ccc(CNC(=O)CN2C(=O)NC3(CCc4ccccc43)C2=O)cc1 (centres undefined) | -0.1%
14 | COc1ccc2occ(C(=O)c3ccc(N=C(C)N(C)C)cc3)c2c1 | -4.34%
15 | O=C(/C=C/Sc1ncn[nH]1)c1ccc(Cl)cc1 | 64.8% (active)
16 | CC(C)=CCN1CCN(Cc2ccc(Oc3ncccn3)cc2)CC1CCO (centres undefined) | -0.64%
17 | C[C@@H](Nc1nc(-c2ccccc2)nc2c1oc1ccccc12)C(=O)O | -3.4%
18 | Fc1ccc(Nc2nnns2)cc1 | 3.58%
19 | O=[N+]([O-])c1ccc(CN2CC(N3CC=CC3)CS2(=O)=O)cc1 (centres undefined) | 0.5%
20 | CC(C)c1cc(C(N)=O)c(NC(=O)c2cccc(COc3ccc(Br)cc3)c2)s1 | -1.61%

Row | Structure (SMILES) | activation
21 | CC1CCCC(N2CCN(C(=O)c3ccc(F)cc3)CC2)C1 (centres undefined) | 5.28%
22 | CC1CN/C(=C\C(=O)c2ccc(Br)cc2)C(=O)N1 (centres undefined) | 45.4% (active)
23 | Cc1noc(C)c1COc1cccc(C(=O)Nc2cccnc2)c1 | -4.16%
24 | COc1ccc(/C=C/CN2CCN(Cc3ccc(C)cc3)C(CCO)C2)cc1 (centres undefined) | 0.4%
25 | Cc1ccsc1C1C(C#N)=C(N)OC2=C1C(=O)CC(C)(C)C2 (centres undefined) | 1.86%
26 | CCC(=O)Nc1c(C)n[nH]c1C | -1.11%
27 | Cc1ccccc1CN(c1ccc(C(=O)NCC2CCCO2)cc1)S(C)(=O)=O (centres undefined) | 2.8%
28 | Cc1ccccc1CN1CCCCC(NC(=O)c2cccc(C#N)c2)C1=O (centres undefined) | 1.67%
29 | CCOc1ccc(S(=O)(=O)N2CCC(c3ccccc3)CC2)cc1C(=O)O | 0.54%
30 | Cn1c2ccccc2c2cc(/C=C(\NC(=O)c3ccccc3)C(=O)NCC(=O)O)ccc21 | 1.03%
31 | C/C(Cl)=C\Cn1c(Nc2cccc(C)c2)nc2c1c(=O)n(C)c(=O)n2C | 51.1% (active)
32 | COc1cc2c(cc1OC)/C(=C/C(=O)c1ccc(NC(C)=O)cc1)NCC2 | 6.02%
33 | O=C(c1ccc(F)c(S(=O)(=O)N2CCOCC2)c1)N(CCc1ccccc1)Cc1ccccc1 | -3.51%
34 | CCOc1c(Br)cc(/C=C2\C(=O)N(CCC#N)N=C2C)cc1OC | 40.1% (active)
35 | CC(NC(=O)COc1ccc(-c2ccccc2)cc1)C1CCCO1 (centres undefined) | 3.26%
36 | CC[n+]1cc(C)ccc1/C=C/c1ccc(N(C)C)cc1 | -28.2%
37 | CC(=O)c1c(C)[nH]c(=S)c(C#N)c1-c1ccc(F)cc1 | 5.29%
38 | C#CCOc1ccccc1/C=C1/C(=O)ON=C1C | 25.7%
39 | CN(C)/C(=N\OC(=O)c1ccccc1)c1nonc1N | -2.63%
40 | CSc1sc(C(=O)NNC(=O)c2ccc(Cl)cc2)c2c1C=CCC2 | -1.84%

Row | Structure (SMILES) | activation
41 | O=C(CSc1nnc(-c2ccncc2)o1)NCc1ccc(Cl)cc1 | -2.38%
42 | CCC(=O)N1CCC(C)(C(=O)Nc2cc(OC)c(OC)c(OC)c2)C1 (centres undefined) | 0.68%
43 | COc1ccc2cc(C(=O)O)n(CC(=O)c3ccccc3)c2c1 | -0.02%
44 | Cc1cc(NC(=O)CCC(=O)N(CC(=O)NCC2CCCO2)c2ccccc2)no1 (centres undefined) | -2.42%
45 | CS(=O)(=O)c1ccc2nc(NC(=O)c3ccc(N4CCCC4=O)cc3)sc2c1 | 62.2% (active)
46 | Cc1ccc(NC(=O)CN(C)C(=O)COC(=O)C(C)(C)Oc2ccc(Cl)cc2)cc1 | -1.24%
47 | CCOc1ccc(NC(=O)CSc2ncnc3c2sc2ccccc23)cc1 | 38.7%
48 | CC(=O)NC(c1cccs1)c1cc(Br)c2cccnc2c1O (centres undefined) | -1.9%
49 | CC(C)C[C@H](NC(=O)[C@@H]1O[C@H]1C(=O)O)C(=O)NCCCCN=C(N)N | 2.77%
50 | C=CCN1C(=O)[C@@H](CC(=O)NCCCCc2ccccc2)[C@]2(C(=O)OCC)CCCCC/C=C/12 | 3.65%
51 | COCCN(Cc1ccccc1)C(=O)Cc1ccc(S(=O)(=O)N2CCOCC2)s1 | -2.49%
52 | CC1(c2ccc3ccccc3c2)NC(=O)N(CC(N)=O)C1=O (centres undefined) | 3.94%
53 | COc1cc(/C=C2/C(=O)ON=C2C)ccc1OCc1cccc(F)c1 | 52.6% (active)
54 | CCOC(=O)c1cccc(NC(=O)C2CCCN(S(=O)(=O)c3cnc[nH]3)C2)c1 (centres undefined) | 1.55%
55 | O=C(Oc1ccc2c(c1)CCC2)N1CCOCC1 | 4.74%
56 | CCOc1ccccc1NC(=O)C1CCC(CNc2c(N3CCOCC3)c(=O)c2=O)CC1 (centres undefined) | 0.11%
57 | CC(C)c1cc(C(=O)O)on1 | -0.6%
58 | O=c1c2ccccc2c(-c2ccc(Br)cc2)nn1Cc1ccccc1 | 1.66%
59 | COc1ccc(CCNC(=O)c2ccc(NC(=O)CC3SC(N4CCCCC4)=NC3=O)cc2)cc1OC (centres undefined) | -0.61%
